Source: PubChem BioAssay (Broad Institute)
miR-122 sensor – miR-122 Renilla sensor signal increase in Huh7, primary screen, miR-122 inhibitor project, cell-based, single point, plate reader; Huh7 miR-122 Renilla luciferase sensor, 48 h; neutral wells = 0, positive control = 100; activation (reporter increase), % at 12.5 µM; 340,000 tested, 0.3% active; AID 602342, 2012;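 active = mean replicate activation score at least 90 and every replicate individually at or above 90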;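 also: higher luciferase means less miR-122 activity so hits act as miR-122 inhibitors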
Dyrk1A ADPGlo – rat Dyrk1A kinase inhibitors, primary screen, biochemical, single point, plate reader | Dual specificity tyrosine-phosphorylation-regulated kinase 1A (Rattus norvegicus), Q63470 | ADP-Glo luminescence, NFATc1 peptide | inhibition, % at 12.5 µM | 310,000 tested, 0.43% active | AID 504441, 2011;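 also: plate controls were vehicle with enzyme for no effect and no enzyme for full effect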
Wnt act – Wnt/beta-catenin pathway activators, primary screen, cell-based, plate reader, single point | Wnt/beta-catenin reporter cell assay, activator | activation, % at 9.35 µM | 300,000 tested, 1.2% active | AID 743398, 2014; in the data active = activation above about 30%, passing the limit was not always enough;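 also: 0% = neutral control wells and 100% = positive control wells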
MITF act – activators of MITF-driven TRPM1 promoter reporter, primary screen, cell-based, SK-MEL-5, luciferase, single point; SK-MEL-5 TRPM1-promoter luciferase, 24 h; % of positive control, neutral wells = 0; activation, % at 12.5 µM; 300,000 tested, 0.75% active; AID 588334, 2011;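 active = mean activation of at least 80% with every replicate also reaching 80%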;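 also: 0% = neutral control wells and 100% = parthenolide positive control wells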
NSD2 inh – NSD2 histone methyltransferase inhibitors, primary screen, biochemical, AlphaScreen, single concentration, set 2; Histone-lysine N-methyltransferase NSD2 (Homo sapiens), O96028; NSD2 peptide methylation, 120 min; inhibition, % at 12.5 µM; 310,000 tested, 0.54% active; AID 743445, 2014
Target sequence (O96028 whole entry, looked up): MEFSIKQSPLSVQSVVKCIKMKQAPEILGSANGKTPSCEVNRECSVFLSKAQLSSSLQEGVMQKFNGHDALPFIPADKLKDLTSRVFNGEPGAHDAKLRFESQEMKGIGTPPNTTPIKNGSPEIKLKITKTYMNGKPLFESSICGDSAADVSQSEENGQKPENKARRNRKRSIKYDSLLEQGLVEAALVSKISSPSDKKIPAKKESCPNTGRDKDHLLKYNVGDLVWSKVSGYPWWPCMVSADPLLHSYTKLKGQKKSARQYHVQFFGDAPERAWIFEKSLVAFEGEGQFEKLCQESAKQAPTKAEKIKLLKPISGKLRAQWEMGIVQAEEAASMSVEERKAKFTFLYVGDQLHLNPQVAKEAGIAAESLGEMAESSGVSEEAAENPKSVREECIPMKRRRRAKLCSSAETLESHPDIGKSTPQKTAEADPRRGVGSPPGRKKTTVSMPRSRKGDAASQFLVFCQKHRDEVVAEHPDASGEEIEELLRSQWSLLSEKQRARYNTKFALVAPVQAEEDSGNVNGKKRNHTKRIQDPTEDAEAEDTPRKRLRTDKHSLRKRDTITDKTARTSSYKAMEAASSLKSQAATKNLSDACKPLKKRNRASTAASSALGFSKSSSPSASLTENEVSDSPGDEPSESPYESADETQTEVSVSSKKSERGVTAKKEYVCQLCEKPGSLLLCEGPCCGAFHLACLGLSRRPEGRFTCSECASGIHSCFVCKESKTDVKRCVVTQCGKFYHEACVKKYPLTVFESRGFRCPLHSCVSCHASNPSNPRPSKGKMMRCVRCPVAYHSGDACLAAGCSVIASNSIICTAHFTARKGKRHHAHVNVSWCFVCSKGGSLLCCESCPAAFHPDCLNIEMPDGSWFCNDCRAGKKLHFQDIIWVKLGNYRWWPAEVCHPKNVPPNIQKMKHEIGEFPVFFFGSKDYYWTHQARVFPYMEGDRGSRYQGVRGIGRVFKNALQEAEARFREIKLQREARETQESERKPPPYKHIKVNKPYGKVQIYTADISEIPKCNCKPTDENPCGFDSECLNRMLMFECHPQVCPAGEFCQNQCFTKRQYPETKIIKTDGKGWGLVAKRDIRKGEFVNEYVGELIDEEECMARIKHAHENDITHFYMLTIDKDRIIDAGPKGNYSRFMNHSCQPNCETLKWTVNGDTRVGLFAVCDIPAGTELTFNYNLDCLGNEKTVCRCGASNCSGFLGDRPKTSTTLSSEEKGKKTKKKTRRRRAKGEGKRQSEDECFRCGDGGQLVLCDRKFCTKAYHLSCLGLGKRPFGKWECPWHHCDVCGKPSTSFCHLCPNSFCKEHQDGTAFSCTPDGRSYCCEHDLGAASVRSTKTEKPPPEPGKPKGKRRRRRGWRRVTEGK
GSIS activator – GLuc luminescence reporter in INS-1E cells, primary screen for activators of glucose-dependent secretion of insulin; AID 743287, 2014; INS-1E GLuc reporter insulin secretion, 2-3 h; 370,000 tested, 0.61% active; activation, % at 16.6 µM;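 active = lowest replicate activation of at least 40%, so every replicate reaches that level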;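 also: 0% = median of neutral control wells and 100% = median of IBMX positive control wells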
Active calls of the source: *; [ ] = dose if it differs, or a comment. The list is not random: actives were taken first. Their share in the collection is about 2.4%. Rule as the data show it, unless noted: active = inhibition above about 50%; inactive = the rest.

`CCC(C)Sc1ccc(-c2nc3ccc(Cl)cn3c2NCc2ccccc2)cc1` (stereo not drawn) gave miR-122 sensor -5.2, Dyrk1A ADPGlo -1.9, Wnt act inconclusive, MITF act 83.9* and GSIS activator -13.1.
For CC(=O)N(C)C[C@H]1Oc2ccc(N)cc2CC(=O)N(C)C[C@H]1C the results were GSIS activator 10.2.
O=C(C[C@H]1C=C[C@H](NS(=O)(=O)c2ccccc2)[C@H](CO)O1)NCc1ccc(Cl)c(Cl)c1 was read as GSIS activator 4.7.
CC(C)C1COC(c2cccc3ccccc23)=N1 (stereo not drawn) was read as miR-122 sensor -0.7, Dyrk1A ADPGlo 8.6, Wnt act 39.2* and MITF act 73.9.
C[C@@H]1CCCCO[C@H](CN(C)C(=O)C2CCCCC2)[C@H](C)CN([C@H](C)CO)C(=O)c2cc(NS(=O)(=O)c3cccs3)ccc2O1 was read as miR-122 sensor -4.8[16.7 µM] and GSIS activator -24.5.
For COc1cccc(C(=O)Nc2ccc3c(c2)C(=O)N(C)C[C@@H](OC)[C@H](C)CN(CC2CC2)[C@@H](C)CO3)c1 the results were GSIS activator 1.4.
For CCOc1cccc(-c2c(C(=O)N/N=C/c3ccncc3)nnn2-c2nonc2N)c1 the results were miR-122 sensor 7.6, Dyrk1A ADPGlo 60.0*, Wnt act -0.4, MITF act 5.5, NSD2 inh -2.8 and GSIS activator -10.4.
For O=C(Nc1cc(S(=O)(=O)N2CCOCC2)ccc1Cl)C(=O)c1c(-c2ccccc2)cc2ccccn12 the results were miR-122 sensor 154.9*, Dyrk1A ADPGlo -0.7 and NSD2 inh 1.0.
CCCCOc1ccc(/C=C/C(=O)OCC(=O)NC2CCS(=O)(=O)C2)cc1OCC (stereo not drawn) was read as Dyrk1A ADPGlo 1.6, Wnt act 0.9, MITF act -1.8, NSD2 inh -1.0 and GSIS activator 44.8*.
Screening O=C(Nc1cccc2c1C(=O)NC2=O)c1cccc(N2C(=O)CCC2=O)c1 returned Dyrk1A ADPGlo 3.2, Wnt act -0.9, NSD2 inh 6.5 and GSIS activator 7.6.
C[C@H](CO)N1C[C@H](C)[C@H](CN(C)C(=O)c2ccc3c(c2)OCO3)Oc2ncc(C3=CCCC3)cc2C1=O was read as miR-122 sensor 12.2[16.7 µM] and GSIS activator 22.3.
For COc1cc(S(=O)(=O)NC2CC(C)(C)NC(C)(C)C2)c(OC)cc1Cl the results were miR-122 sensor 2.0, Dyrk1A ADPGlo 2.8, Wnt act 0.3, MITF act -0.9, NSD2 inh -0.2 and GSIS activator 12.2.
`Cc1noc(C)c1NC(=O)N(C)C[C@@H]1Oc2ccc(N(C)C)cc2C(=O)N([C@H](C)CO)C[C@@H]1C` gave miR-122 sensor 4.1[16.7 µM] and GSIS activator 6.1.
For Cc1ccc2c(Cl)c(C(=O)NCCc3ccccc3)sc2c1 the results were miR-122 sensor 2.7, Dyrk1A ADPGlo -3.1, MITF act 105.8*, NSD2 inh -3.5 and GSIS activator 9.4.
`CN(C)C(=O)c1ccc(-c2ccc([C@@H]3[C@@H](CO)N4C(=O)CN(C(=O)C5CCC5)C[C@H]34)cc2)cc1` gave GSIS activator -5.1.
For CNC(=O)C[C@@H]1CC[C@@H]2[C@H](COc3ccc(NC(=O)Cc4cccs4)cc3C(=O)N2C)O1 the results were miR-122 sensor -4.2[16.7 µM] and GSIS activator 0.4.
For O=C(Nc1cccc(O)c1)c1cc(-c2ccco2)on1 the results were miR-122 sensor -4.7, Dyrk1A ADPGlo 1.2, MITF act 75.1, NSD2 inh -3.7 and GSIS activator -26.3.
Screening C[C@@H]1CN([C@H](C)CO)C(=O)c2cc(NC(=O)Nc3ccccc3)ccc2O[C@@H]1CN(C)S(=O)(=O)c1ccc(Cl)cc1 returned miR-122 sensor 100.3*[16.7 µM] and GSIS activator -29.6.
`Cc1c(C(=O)Nc2nccs2)oc2ccc(F)cc12` gave Wnt act 38.0*, MITF act 33.7, NSD2 inh -2.4 and GSIS activator -1.1.
For O=C1CC(c2ccc(S(=O)(=O)NCc3ccncc3)cc2)CN1 (stereo not drawn) the results were miR-122 sensor 2.6, Dyrk1A ADPGlo 1.0, Wnt act -1.9, MITF act -3.7 and GSIS activator -1.6.
Screening O=C(Cn1cnc2ccccc21)N/N=C/C(Br)=C/c1ccccc1 returned Dyrk1A ADPGlo 1.4, Wnt act 36.8*, MITF act -5.0, NSD2 inh -1.9 and GSIS activator -14.9.
CC(C)S(=O)(=O)c1cnc(N2CCOCC2)nc1N was read as Dyrk1A ADPGlo 1.5, Wnt act 40.1*, NSD2 inh 2.6 and GSIS activator 7.2.
For CN1C(=O)c2cc(NS(=O)(=O)c3ccccc3Cl)ccc2OC[C@@H]2O[C@@H](CC(=O)O)CC[C@H]21 the results were miR-122 sensor 2.1[16.7 µM] and GSIS activator -2.0.
O=S(=O)(c1ccc(Cl)nc1)N1CCCc2ccccc21 was read as Dyrk1A ADPGlo 3.2, Wnt act 0.0, MITF act -2.5, NSD2 inh -6.1 and GSIS activator 13.7.
For CC(C)[C@@H]1COCc2cn(nn2)CC[C@H](C)C(=O)N1 the results were GSIS activator -2.5.
`CCOC(=O)c1ccc(NC(=O)N(CC)CC)cc1` gave miR-122 sensor 5.6, Dyrk1A ADPGlo -9.4, Wnt act 49.3*, MITF act 39.2 and NSD2 inh -1.6.
Screening COCC#Cc1ccc2c(c1)O[C@H](CN(C)S(=O)(=O)c1ccc(OC)cc1)[C@H](C)CN([C@H](C)CO)S2(=O)=O returned miR-122 sensor 119.9*[16.7 µM] and GSIS activator -18.9.
Screening C[C@H](CO)N1C[C@H](C)[C@H](CN(C)C(=O)CCN(C)C)OCc2ccccc2-c2ccccc2C1=O returned GSIS activator 2.4.
Screening O=C(Nc1nc(-c2ccc(-c3ccccc3)cc2)cs1)C1=COCCO1 returned Dyrk1A ADPGlo 0.9, MITF act -3.6, NSD2 inh -2.1 and GSIS activator 84.5*.
`CCn1cc(S(=O)(=O)NCCc2ccc(OC)c(OC)c2)cn1` gave Dyrk1A ADPGlo -2.7, Wnt act 1.2, MITF act -11.0, NSD2 inh 3.5 and GSIS activator 48.3*.
`O=S(=O)(/N=C(/NC(=S)Nc1ccccc1)c1ccccc1)c1ccc(Cl)cc1` gave Dyrk1A ADPGlo 3.1, Wnt act -0.6, MITF act 111.8* and GSIS activator 1.0.
